Rows were chosen to be rich in hits. Some 1.6% of all compounds tested hit in one or more screens of this group.
KCNQ2 block = inhibitors of rat KCNQ2 potassium channel | CHO-K1 KCNQ2, FluxOR thallium flux, 20 min; stronger effect = lower value | actives 1.1% (n = 310,000) | AID 2156 | O88943 | B-score at 10 µM;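 active = fluorescence ratio B-score at most minus 3 library SDs, with starting brightness B-score within 2 library SDs, cut at about -5.5 in these data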
Target sequence (O88943 whole entry, looked up): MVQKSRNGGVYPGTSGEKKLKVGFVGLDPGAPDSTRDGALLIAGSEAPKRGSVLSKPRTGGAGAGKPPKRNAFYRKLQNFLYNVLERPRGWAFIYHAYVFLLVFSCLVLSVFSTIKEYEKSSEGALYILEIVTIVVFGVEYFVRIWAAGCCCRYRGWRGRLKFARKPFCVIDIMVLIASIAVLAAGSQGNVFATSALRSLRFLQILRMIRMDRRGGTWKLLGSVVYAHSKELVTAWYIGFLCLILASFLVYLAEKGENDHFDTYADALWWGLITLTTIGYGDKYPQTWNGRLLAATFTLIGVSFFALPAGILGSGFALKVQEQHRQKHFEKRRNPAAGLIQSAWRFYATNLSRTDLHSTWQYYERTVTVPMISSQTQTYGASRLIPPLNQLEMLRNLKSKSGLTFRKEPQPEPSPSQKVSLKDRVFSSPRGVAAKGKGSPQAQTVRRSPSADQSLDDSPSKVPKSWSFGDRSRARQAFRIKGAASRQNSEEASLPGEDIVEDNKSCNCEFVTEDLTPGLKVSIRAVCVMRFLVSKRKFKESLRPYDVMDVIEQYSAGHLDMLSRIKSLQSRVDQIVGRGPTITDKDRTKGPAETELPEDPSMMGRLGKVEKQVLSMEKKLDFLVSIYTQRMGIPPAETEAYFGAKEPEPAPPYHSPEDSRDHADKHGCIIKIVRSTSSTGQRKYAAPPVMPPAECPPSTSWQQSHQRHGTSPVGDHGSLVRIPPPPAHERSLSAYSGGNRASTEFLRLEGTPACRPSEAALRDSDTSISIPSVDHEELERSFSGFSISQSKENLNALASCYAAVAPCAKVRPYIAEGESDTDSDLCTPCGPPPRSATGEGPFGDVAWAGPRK
KCNQ2 enhance = potentiators of rat KCNQ2 potassium channel; CHO-K1 KCNQ2, FluxOR thallium flux fluorescence; stronger effect = higher value; B-score at 10 µM; actives 0.54% (n = 310,000);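 active = fluorescence ratio B-score at least 3 SD of library B-scores, with initial fluorescence B-score within 3 of them, cut at about 5.3 in these data; same plate scores as AID 2156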;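 note: B-score of peak minus minimum over baseline fluorescence ratio after K+ and Tl+ stimulus; positive B-score means potentiation of KCNQ2 with more thallium influx and brighter signal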
* hit, by the source's call; i = inactive; nt = no result shown.

SMILES | KCNQ2 block | KCNQ2 enhance
COc1cccc(CNC(=O)C(=O)NCC(c2ccco2)N2CCOCC2)c1 (stereo not given) | i | 0.03
COc1cccc(CNC(=O)Nc2cccs2)c1 | i | 5.7*
Cc1ccc(OCCOC(=O)Nc2ccccc2)cc1 | i | 1.1
CC(CN1CCN(C)CC1)OC(=O)c1cccc(F)c1 (stereo not given) | i | nt
Cc1ccc(C)n1-c1sc2c(c1C#N)CCCC2 | -5.9* | -5.9
O=C(NCc1ccco1)c1nc2nc(-c3cccs3)cc(C(F)(F)F)n2n1 | i | 0.75
CCOC(=O)c1c(NC(=O)C(Sc2ccccc2)c2ccccc2)sc(C(=O)N(C)C)c1C (stereo not given) | -5.8* | -5.8
COc1cc(CCC(=O)NNC(=O)c2cccc(Cl)c2)cc(OC)c1OC | i | 1.2
CCOC(=O)CC1C(=O)NCCN1C(=O)c1c(Cl)cccc1Cl (stereo not given) | i | nt
COc1cc(C(C2=C(O)CC(C)(C)CC2=O)C2C(=O)CC(C)(C)CC2=O)cc(OC)c1OC (stereo not given) | i | nt
COc1ccc(S(=O)(=O)Nc2cc3c4c(oc3c3ccccc23)CC(C)(C)CC4=O)cc1 | -6.5* | -6.5
Cc1ccnc(OC(C(=O)O)C(OCc2ccccc2)(c2ccccc2)c2ccc(C(F)(F)F)cc2)n1 (stereo not given) | -6.1* | -6.1
O=C(COC(=O)c1oc2ccccc2c1CSc1ccc(Cl)cc1)NC1CCCC1 | -6.4* | -6.4
CCOc1ccc(S(=O)(=O)N(C)c2ccc(OCC(=O)Nc3nc4ccccc4s3)cc2)cc1 | -5.9* | -5.9
COc1cccc(NC(=O)Cn2cc3c(n2)CCCCC3)c1 | -6.5* | -6.5
COc1ccc(/C(N)=N/OC(=O)CSc2ccccc2)cc1OC | -6* | -6
CC(NC(=O)N(Cc1ccccc1)Cc1ccc2c(c1)OCO2)(C(F)(F)F)C(F)(F)F | i | nt
Cc1ccc(-c2ccc(/C=N/NC(=O)Cc3nnc(N)s3)o2)cc1Cl | i | nt
CC(=O)O[C@@H]1[C@@H](O)[C@@H](O)[C@H](Oc2c(-c3ccc(O)cc3)oc3c(CC=C(C)C)c(O)cc(O)c3c2=O)O[C@H]1C | -10* | -10
CC1=NN(c2ccc(Cl)c(C(=O)O)c2)C(=O)/C1=C\c1ccc(-c2ccc(C(=O)O)cc2)o1 | i | 1.6
O=C(Nc1ccc(C(=O)O)cc1)/C(=C\c1ccc2c(c1)OCO2)NC(=O)c1ccco1 | i | 6.5*
CCOC(=O)c1ccc(NC(c2ccc(N(C)C)cc2)P(=O)(OC(C)C)OC(C)C)cc1 (stereo not given) | -6.5* | -6.5
Cc1ccc(S(=O)(=O)N(C)C)cc1NC(=S)N1CCc2ccccc21 | i | 1.1
COc1cccc(NC(=O)CN2C(=O)CSc3ccc(S(=O)(=O)N4CCCCC4)cc32)c1 | i | nt
C/C(=N\NC(=O)CN(c1ccc(Oc2ccccc2)cc1)S(C)(=O)=O)C(C)(C)C | i | 0.09
SMILES | KCNQ2 block | KCNQ2 enhance
Cc1nc(=S)c2c([nH]1)-c1ccccc1CC21CCCCC1 | i | nt
CCN(Cc1ccccc1)C(=O)COC(=O)c1cc(=O)[nH]c2ccccc12 | i | 0.33
O=C(Nc1cccc([N+](=O)[O-])c1)c1ccc2ccccc2c1O | i | 0.01
CCOC(=O)Cn1c(=NC(=O)CSC(C)=O)sc2ccccc21 | -6.8* | -6.8
CCCN(CC(=O)Nc1ccccc1C)C(=O)C1CC(=O)N(Cc2ccccc2)C1 (stereo not given) | i | nt
Cc1cccc(C(=O)CC(=O)c2cc(Cl)ccc2O)c1 | i | 0.16
COC(=O)CCC(=O)NC(=S)Nc1ccc(S(=O)(=O)Nc2cc(OC)nc(OC)n2)cc1 | -6.4* | -6.4
OCCNCCO | i | nt
COc1cc2cc(C(c3nnnn3C3CCCC3)N3CCCCCC3)c(=O)[nH]c2cc1OC (stereo not given) | -11* | -11
CCCN1C(=O)/C(=C/c2ccc(C)o2)SC1=Nc1ccc(OC)cc1 | i | nt
COc1ccccc1N(CC(O)CN1C(C)CCCC1C)S(=O)(=O)c1ccccc1 (stereo not given) | i | 1.1
Cc1ccccc1NC(=O)c1cc(C(=O)c2cc(Cl)ccc2O)cn(-c2ccccc2C)c1=O | -5.6* | -5.6
CC(=O)Nc1ccc(NC(=O)C2CC(=O)N(c3ccccc3Cl)C2)cc1 (stereo not given) | i | 21*
CCc1ccc(NC(=O)C2C3/C=C\CCCCC32)cc1 (stereo not given) | i | 5.8*
COc1ccc(CN(C)CC2CCCN(CCc3ccc(Cl)cc3)C2)cc1OC (stereo not given) | i | nt
Cc1occc1C(=O)Nc1ccccc1C(=O)O | i | nt
COc1ccccc1OCC(=O)NC1CC(C)(C)NC(C)(C)C1 | i | 0.36
O=C(Oc1cc(Cl)cc(Cl)c1)c1cnc2n(c1=O)CCS2 | i | 0.35
COc1cccc(NC(=O)c2ccc(N3C(=O)C4CCC(C)CC4C3=O)cc2)c1 (stereo not given) | i | nt
CC(C)CNC(=S)N1CCN(C(c2ccccc2)c2ccccc2)CC1 | -5.9* | -5.9
CCCC1=Nc2cc(C(=O)N3CCC(C(=O)OCC)CC3)ccc2Sc2ccccc21 | i | nt
O=C(Cn1c(=O)c2cccn2c2cccnc21)N1CCN(c2ccc(Cl)cc2)CC1 | -7.6* | -7.6
CC(C)(C)OC(=O)C(C)(C)O/N=C(\C(=O)O)c1csc(N)n1 | i | nt
Cc1ccc(N(CC(O)CN2CCCCC2)S(=O)(=O)c2ccc(C)cc2)cc1 (stereo not given) | i | nt
O=C(CN1C(=O)COc2ccccc21)N(Cc1ccccc1)Cc1ccccn1 | -6.1* | -6.1
SMILES | KCNQ2 block | KCNQ2 enhance
Cn1c(=O)c2c(nc(Br)n2Cc2ccccc2Cl)n(C)c1=O | i | nt
O=C(Nc1cccc2ccccc12)N1N=CCC1c1ccccc1 (stereo not given) | i | nt
CC1=C(C(N)=O)C(c2cccs2)n2nc(-c3cccc(C)c3)nc2N1 (stereo not given) | i | 0.02
CS(=O)(=O)Nc1ccc(-c2cc(/C=C3\SC(N)=NC3=O)c[nH]c2=O)cc1 | i | 0.63
CCOCCCN(C(=O)Cn1nnc(-c2ccc(OC)c(OC)c2)n1)C(C(=O)NCC1CCCO1)c1ccc(F)cc1 (stereo not given) | i | nt
Cc1ccc(N(CCC(=O)O)S(=O)(=O)c2ccccc2)cc1 | i | 0.81
Cc1sc2nc3c(C(=O)N4CCCC4)cc(C(=O)c4ccccc4O)cn3c(=O)c2c1C | -7.1* | -7.1
COc1ccc(NC(=O)c2nn(C34CC5CC(CC(C5)C3)C4)cc2[N+](=O)[O-])cc1 | i | 0.35
O=C(N1CCN(c2ccc(F)cc2)CC1)C12CC3CC(CC(C3)C1)C2 | i | nt
O=C(c1ccc(Cl)c(Cl)c1)N1CCC(=O)N(C(COCc2ccc(Cl)cc2)Cc2ccccc2)CC1 (stereo not given) | -5.9* | -5.9
Cc1ccc(O)c(CNc2nc3ccccc3n2C(C)C)c1 | i | nt
CC(C)CN(C(=O)COC(=O)CCC(=O)c1ccc(Cl)cc1)c1c(N)n(Cc2ccccc2)c(=O)[nH]c1=O | i | nt
c1ccc2sc(SCc3ccc(-c4nnco4)cc3)nc2c1 | -7.1* | -7.1
Cc1cccc2cc(C#N)c(SCC(=O)N3CC(=O)Nc4ccccc43)nc12 | i | 0.49
CCOC(=O)C1=C(CCl)NC(=O)NC1c1ccc2c(c1)OCO2 (stereo not given) | i | 0.89
CCCC/C=C/C(NC(=O)c1ccc(C(=O)OC)cc1)c1ccccc1 (stereo not given) | i | nt
